Several values for one entry are separate records, joined by “and”; a condition that tells them apart may be missing. Identical values can stand only once. Records with an inconclusive call do not appear. A structure can be active in one record and inactive in another. Activity calls are given as the source filed them. The call rests on the fitted dose curve; in most records, active means well fitted curve in the direction sought with a large enough effect; inconclusive means small, poorly fitted or top-dose-only effect, or another doubt; inactive means no such curve, though single readings can be large; an effect the other way counts as inactive or inconclusive.
How the values were obtained:
[1] = Viability qHTS for spleen associated tyrosine kinase inhibitor (SYKi) naive MV4-11 cells (AID 1963823); further: nearly all actives have a fitted effect of over 40% in size
Outline: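 Cells: MV4-11, SYK inhibitor naive, 500 per well. Treatment: library compounds, 72 hr, 37 C, 5% CO2. Read-out: CellTiter-Glo luminescence after 10 min RT.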

[2] = Viability qHTS for spleen associated tyrosine kinase inhibitor (SYKi) drug resistant MV4-11 cells (AID 1963824); further: nearly all actives have a fitted effect of over 35% in size
Outline: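 SYK inhibitor-resistant MV4-11 AML cells, 500 per well, added to predispensed compounds and incubated 72 hr at 37 C, 5% CO2. Viability measured by CellTiter-Glo luminescence after 10 min at room temperature.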

[3] = Cellular viability qHTS for adrenocortical cancer (ACC) cell line SW-13 (AID 1963989); conditions: SW-13 ACC cells viability, CellTiter-Glo, 48 h; activity (max response): stronger effect = lower value; further: nearly all actives have a fitted effect of over 65% in size;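 on activity (max response): cells grown in serum-free medium with ITS supplement; on the % scale 0 is the no-effect control and ±100 the full control effect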
Outline: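 Here, serum-free SW-13 cultures were dosed up to 46 uM. Following 48 h, ATP-dependent luminescence (CellTiter-Glo) reported viable cells, and logistic modeling produced IC50 values.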

[4] = Cellular viability qHTS for adrenocortical cancer (ACC) cell line NCI-H295R (AID 1963990); further: nearly all actives have a fitted effect of over 60% in size
Outline: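 Viability of NCI-H295R after 48 h of treatment (final up to 46 uM) measured through cellular ATP luminescence.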
Potency means the concentration at half of the fitted maximal effect.

| Compound | Potency [1] | Potency [2] | activity (max response) [3] | Potency [4] | Potency [3] |
| --- | --- | --- | --- | --- | --- |
| COC(=O)/C=C/C(=O)N(O)CCCCNCc1ccc(COC(=O)Nc2cccc3ccccc23)cc1 | 7.31 µM (active) | 6.51 µM (active) | -10.5% (inactive) | inactive | – |
| C/C(=N/NC(=O)c1ccncc1)C(=O)O | inactive | inactive | 7.83% (inactive) | inactive | – |
| CCS(=O)(=O)N1CCN(c2ccc(Nc3ncc(C(N)=O)c(NC4CC4)n3)cc2)CC1 | 130 nM (active) and 332 nM (active) | 184 nM (active) and 525 nM (active) | – | 10 µM (active) | 22.4 µM (active) |
| Nc1ccc(/C=C/C(=O)NCc2cc3cc(-c4ccc(C(=O)N5CCC(F)(F)CC5)cc4)cc(-c4ccc(F)cc4)c3o2)cn1 | 148 nM (active) and 184 nM (active) | 0.206 µM (active) | – | 1 µM (active) | 1.12 µM (active) |
| O=S(=O)(NCCNC/C=C/c1ccc(Br)cc1)c1cccc2cnccc12 | 5.17 µM (active) and 4.68 µM (active) | 9.2 µM (active) and 11.8 µM (active) | – | 28.2 µM (active) | 31.6 µM (active) |
| COc1cc2c(Oc3ccc4[nH]c(C)cc4c3F)ccnc2cc1OCC1(N)CC1 | 4.17 µM (active) | 4.17 µM (active) | – | 10 µM (active) | 11.2 µM (active) |
| COc1cc(C(=O)NC2CCCNC2)cc(OC)c1OC (configuration not stated) | inactive | inactive | 8.49% (inactive) | inactive | – |
| CC(C)(C)Sc1c(CC(C)(C)C(=O)O)n(Cc2ccc(Cl)cc2)c2ccc(OCc3ccc4ccccc4n3)cc12 | inactive and 16.6 µM (active) | inactive and 11.8 µM (active) | 0.331% (inactive) | inactive | – |

Reference: PubChem BioAssay (NCATS)
